Laboratory results reported in PubChem BioAssay AID2315 (National Center for Advancing Translational Sciences (NCATS), 2010).
Screen size: about 290,000 compounds; about 27,000 (9.3%) were called active. This excerpt belongs to a sample that is enriched for actives. Values without a mark were called inactive. Cut-off read from the data, not from the text of the source: active = inhibition mostly above about 28% (no sharp cut-off); inactive = mostly below about 43%. Where a SMILES comes first, the peptide text is derived from it. The star is where a group is joined. OPac = O=C(CO*)c1ccccc1; Bz = O=C(c1ccccc1)*

experiment: A qHTS for Small Molecule Inhibitors of Shiga Toxin; conditions: Vero cells, Shiga toxin protein synthesis inhibition reporter; at 38.7 µM, hits give high values; note: 0% is about no effect

Compound | inhibition
O=C(CNC(=O)c1ccccc1)NCC(=O)OCC(=O)c1ccccc1 (Bz-Gly-Gly-OPac) | -5.66%
CCn1c(SCC(=O)c2ccc(Cl)s2)nnc1-c1cccs1 | 73.6% (active)
COc1cccc(NC(=O)C(=O)c2cn(CC(=O)N3CCOCC3)c3ccccc23)c1 | 92.3% (active)
COc1ccc(Cl)cc1C(=O)NNC(=S)NC1CCCC1 | -7.04%
O=C(N/N=C/c1ccccn1)C12CC3CC(CC(C3)C1)C2 | 0% (active)
CC(C)C(=O)Nc1ccc2oc(=O)ccc2c1 | 31%
O=c1[nH]c(-c2cccs2)nc2ccccc12 | 32.8%
CCNS(=O)(=O)c1ccc(NC(=O)c2cncc(Br)c2)cc1 | -9.77%
CN(CCc1ccccn1)C(=O)c1ccc(OC2CCN(Cc3ccccn3)CC2)cc1 | 16%
CCOc1cccc(/C=N/NC(=S)NCCN2CCOCC2)c1O | 22.8%
CCc1cccc(C)c1NS(=O)(=O)c1c(C)nc2sccn2c1=O | -3.6%
COc1ccc(C(=O)n2nc(C)c(Br)c2C)cc1OC | 1.86%
CCN(CC)S(=O)(=O)c1ccc(N2CCCC2)c(NS(=O)(=O)c2cccs2)c1 | 21%
Cc1nc(-c2ccccc2)sc1-c1nnc(C2CC2)o1 | 87.2% (active)
Cc1cccc(C(=O)NCCCN(C)CCCNC(=O)c2cccc(C)c2)c1 | -6.03%
Cc1ccc(Oc2nc(-c3ccccn3)nc3ccccc23)cc1 | 57.7% (active)
O=C(O)c1ccc(/C=N/Nc2nc(N3CCCCC3)nc(N3CCCCC3)n2)cc1 | -6.74%
COc1cc(C(=O)N2CCN(C3CCC(C)CC3)CC2)cc(OC)c1OC (stereo unspecified) | -9.82%
COc1ccc(C(=O)CSc2nnc(-c3ccco3)o2)cc1 | 10.9%
O=C(CNC(=O)c1ccccc1F)c1ccc(Br)cc1 | 79.7% (active)
O=C(OCC(=O)c1c[nH]c2ccccc12)c1cccc(O)c1 | 69.8% (active)

Compound | inhibition
COc1ccc2[nH]c(C(=O)N/N=C/c3cc(OC)c(OC)c(OC)c3)cc2c1 | 8.34%
Nc1nc(Nc2ccccc2F)nc(NC2CCCCC2)c1[N+](=O)[O-] | 2.97%
CCc1ccc2[nH]c(=O)c(Cc3ccccc3)c(O)c2c1 | -8.55%
CCOC(=O)C1=C(CCc2ccccc2)NC(=O)NC1c1ccc2ccccc2c1 (stereo unspecified) | 2.87%
COc1cccc(-n2cc3c(c2-c2ccccc2)c(=O)n(C)c(=O)n3C)c1 | 104% (active)
CC(C)c1ccc(NC2CCCN(C(=O)c3ccncc3)C2)cc1 (stereo unspecified) | -8.11%
Cc1ccc(-c2nc3ccccc3[nH]c2=O)cc1 | 21.4%
O=C(Cc1ccccc1)NCc1ccc(F)cc1 | 55.7% (active)
Cc1cc(C)nc(Nc2ncn[nH]2)n1 | -5.43%
COCCC(=O)N1CCC(Oc2ccc(C(=O)NCc3ccon3)cc2)CC1 | -10.3%
C/C(=N\NC(=S)Nc1ccc(C)cc1)c1cc2ccccc2o1 | 30.5%
O=C(NCCN1CCOCC1)c1ccc2c(c1)ncn2C1CCCC1 | -8.3%
O=C(Cc1ccccc1)N1CCN(S(=O)(=O)c2ccc([N+](=O)[O-])cc2)CC1 | -23.6%
CC(=O)NN1C(=O)c2ccccc2NC1c1ccccc1 (stereo unspecified) | 4.01%
O=C(CCCCCn1c(=S)[nH]c2ccsc2c1=O)NC1CCCCC1 | -10.2%
COc1ccc(S(=O)(=O)N(C)C)cc1NC(=O)CSc1ncccn1 | -6.2%
COc1ccc(CN2CCNC(=O)C2CC(=O)NCc2cn[nH]c2-c2ccccc2)c(F)c1 (stereo unspecified) | -2.54%
Cn1c(SCC(=O)N2CCCCC2)nc2c(c1=O)SCC2 | -17.3%
CCOC(=O)c1csc(NC(=O)Nc2cccc(OC)c2)n1 | -3.25%
CC1CC(C)CN(c2ccc(S(=O)(=O)N3CCOCC3)cc2)C1 (stereo unspecified) | 13.9%
CC[C@H](C)[C@H](NC(=O)[C@H](CCCNC(=N)N)NC(=O)[C@H](CCCNC(=N)N)NC(=O)[C@H](CC(C)C)NC(=O)[C@H](Cc1ccccc1)NC(=O)CNC(=O)CNC(=O)[C@@H](N)Cc1ccc(O)cc1)C(=O)N[C@@H](CCCNC(=N)N)C(=O)N1CCC[C@H]1C(=O)N[C@@H](CCCCN)C(=O)N[C@@H](CC(C)C)C(=O)N[C@@H](CCCCN)C(=O)N[C@@H](Cc1c[nH]c2ccccc12)C(=O)N[C@@H](CC(=O)O)C(=O)N[C@@H](CC(N)=O)C(=O)N[C@@H](CCC(N)=O)C(=O)O | -7.4%

Compound | inhibition
CC(C)CNC(=O)COC(=O)/C=C/c1ccco1 | -5.59%
CCOC(=O)N1CCN(C(=O)CNC(=O)Cc2ccc(Cl)cc2)CC1 | -2.93%
CN(C)CCCN(C(=O)c1ccc(S(=O)(=O)N2CCCc3ccccc32)cc1)c1nc2ccc(F)cc2s1 | -2.08%
Cc1nc2ccc(C(=O)N3CCN(c4ccccc4)CC3)cc2s1 | 11.9%
NC(=O)c1c(Nc2nc3c(F)cccc3s2)sc2c1CCCC2 | 13.4%
COc1ccccc1Nc1ncnc2c1oc1ccccc12 | 53.4% (active)
CCN(CC)S(=O)(=O)c1ccc(C)c(NC(=O)COc2ccc(Br)cc2Cl)c1 | -7.98%
C=CCn1c(=O)c(C(=O)NCc2ccc3c(c2)OCO3)c(O)c2ccccc21 | -10.5%
COc1ccccc1CN(C)C(=O)c1cc2ccccc2o1 | 5.75%
CCOC(=O)c1ccc(NC(=O)c2cccnc2)cc1 | 53.7% (active)
Cc1cc(C(=O)Nc2c(C)n(C)n(-c3ccccc3)c2=O)cs1 | -6.98%
O=C1NC(=O)C(c2ccc(Cl)cc2)N1 (stereo unspecified) | -0.685%
N=c1c2c(-c3ccccc3)c(-c3ccccc3)n(Cc3ccccc3)c2ncn1CCCO | -13.5%
COc1ccc(C(=O)NC2CC(C)(C)Cc3c2cnn3-c2ccccc2)c(OC)c1 (stereo unspecified) | -3.27%
Cc1ccc(N=Nc2c(C)[nH]n(-c3ccccc3)c2=O)cc1 | 25.5%
CCc1nc(SCC(=O)NNC(=O)c2ccc(C)cc2)c2ccccc2n1 | -1.93%
CCSc1nnc(SCC(=O)NNC(=O)c2ccccc2F)s1 | -24.4%
CCOc1ccc(N(CC)S(=O)(=O)c2cccc3nsnc23)cc1 | -2.2%
O=C(NCCc1c[nH]c2ccccc12)C(=O)NCC1CCCO1 (stereo unspecified) | -8.17%
